Publication PMC12864922, “TDP-43 directly inhibits mRNA accumulation in neurites through modulation of mRNA stability”
In all, about 9,900 sequences were measured (“r (bound/input frequency ratio)”: median about 0.7, highest 2% from about 6.5 on). Many of the other results were omitted from the sample, so the highest values are more common in it than they were.

B1: ENSMUSG00000031028.589|Tub (ssRNA)
RNA: GGGAGUUCUACAGUCCGACGAUCGCUUCGAUAUCCGCAUGCUAUUUCUUUCAGUUUAUGGCCACCUGCCCAAAUUGACUUCCAGCUUACAAUCUUCUGUCAUUUCAAGAUCGUAAGAAGUACUGGGAUGGGUUUGAGUUUUCAGCACAGAGGCGAGUUGAUCUAGGAGCAUACAACUGUACUGAGCAGCUAGAGCAUUUGAGCAACCCAUGUAAUCUUUGUGUUUCCCUCCCUGUAAGAAGGCCUGUCAGAGCUUGCUGUAGGAGUUAGGGUAAAUGAAAGUUAGUCCUGGCUCUCAUCACCACUCUUGCGGUCGCACUAGUGUGGAAUUCUCGGGUGUCAAGG
B2: ENSMUSG00000004113.44|Cacna1b (ssRNA)
RNA: GGGAGUUCUACAGUCCGACGAUCGCUUCGAUAUCCGCAUGCUAUCCGCCGUGUACCCAAUGGCUAUCACUGCACUUUGGGACUCAGCACUGGCGUCCGGGCGCGGCACAGCUACCACCACCCCGAUCAGGACCACUGGUGCUAGCUGCACCACGACCACCCAUGUACCAGCUCCAUGGGUGAGGGUUCCAGUUGAUGAGUUUUAUCAUCCGCUCUGGGCUGUGGGGUCACAGCCCUGGGAGGAGGGCCCUCACAUCUCGGCCUCUGUGGUGGAGGCUCCUGCUUCCCUCCCUCCCUCCCUUUUCUCUUGCGGUCGCACUAGUGUGGAAUUCUCGGGUGUCAAGG
B3: ENSMUSG00000031028.188|Tub (ssRNA)
RNA: GGGAGUUCUACAGUCCGACGAUCGCUUCGAUAUCCGCAUGCUAUUAAUGGCAGAGUUGAGAACCUCAAAUUCUUUUGUUCCUACUGUUGCCCAGAAACUAGACUCUCUGACCUGCUAGGGUCUAUUCUGCAUGUCCUUUCUCUUCCCAGUUCCAGAGAUGAAACCCCUCCGAGUUAAUGUAUAAGGUUGGAAACCUUUCAGUAGGGAAUCAGGCAGUUCCCUGUUGAAAGUUGUCUGAGUUUUUGCACACCAUUCUGAUCUGAUGUGGCCUGUGCCUGGCUCCUCUAUGAGGACUUCGAGCUGCUCUUGCGGUCGCACUAGUGUGGAAUUCUCGGGUGUCAAGG
B4: ENSMUSG00000029028.242|Lrrc47 (ssRNA)
RNA: GGGAGUUCUACAGUCCGACGAUCGCUUCGAUAUCCGCAUGCUAGUCAGAACUAGUGAAGCUCCAGGCUCCUCGUGGCAGACCCUGGACAACGCUGGUAGCUGUUCUCCAUGAGACACGGCUGCUCACAGGUCCCUUUGAGUGGCUGUGGCAAGUACUCACCUACUAAGUGUUUAGGGUGGAGCUAUCCUGUGCUCACCCUGUCUCCCCCCAGUUCCUGCUGUUCCCUCCAGCCCAGCCCAGCCCAGGUGUGAGAUUCAUUGAGAUUUUUGAAACUGUUUUUACAGAUUCAAGCAGAACGCCUCCUCUUGCGGUCGCACUAGUGUGGAAUUCUCGGGUGUCAAGG
B5: ENSMUSG00000058297.76|Spock2 (ssRNA)
RNA: GGGAGUUCUACAGUCCGACGAUCGCUUCGAUAUCCGCAUGCUACUGAUCCUGCCCCUCAGCCCAACACCUGGAAUCCCUGCCCUGCCUAAUCAGCCCUACCCCAUCCUGCCUUUCUUCCUUCCUCUUCUGAGGCCAGGGAGAGGGAGGGAGGGCAGGCAGCUGAAAGCUGAGCGUCCUCCCCAAAUUGGGCUGAUUUGAUAUGAAAGCCCCACCACGGUCUUGUGGUGAUGAGGCAGGACCUGUACACACAGCAAGGCUUACUAUCCGUCUCCUGACAUCCGAAGAGCUCGUCGCAGGUGUGUCUCUUGCGGUCGCACUAGUGUGGAAUUCUCGGGUGUCAAGG
B6: ENSMUSG00000061578.198|Ksr2 (ssRNA)
RNA: GGGAGUUCUACAGUCCGACGAUCGCUUCGAUAUCCGCAUGCUAGGCACAGAGUGAAUGGGAAGGAGAGCCCUGAGGUCACUGGUCCACAUGCCCAAAGCCAUGCCCCCCAGUGAUCAGACCUGACACAAGAGGCAAAGCUGUCCCUAAGCAGAGAAUUAGCAGGGUUAGCCAGACAGCAAAAUCCAUGUAAACAUACAAAACCACCCCCCCUUUUUGAGUGGCCCUAUUGGAUGUACACACUAGGACCAAGCACGGGUCCAAAGCAGGAAGACUGAUUGACAGUAGUCACACUUCUAGAGAGACUCUUGCGGUCGCACUAGUGUGGAAUUCUCGGGUGUCAAGG
B7: ENSMUSG00000022095.7|Fam160b2|99:103 (ssRNA)
RNA: GGGAGUUCUACAGUCCGACGAUCGCUUCGAUAUCCGCAUGCUAGUCAAGUUUCCCCCACACGGUCCUUACCUGAACUUCUCUCCACCUCCAGAAGGGCAAGUCUGAGCCAGGAGCAUGACGGGUGGGGGAAGAUUCCUGCCACACAACUUCUGCCCACGGGCAGUCUCCUGCCUGGCCAUGCUGCCACUCUGUCCUCCAUGCCGGGGACUUCAGCUGCAGGACACCUCACCUGUUGACCCCACGAGCUGAGGUUUCAAGGAGGUGCUGGCUCCUAAGGCAGUGGUAUUCUUGGAGCCUUUUAGCUCUUGCGGUCGCACUAGUGUGGAAUUCUCGGGUGUCAAGG
B8: ENSMUSG00000004113.284|Cacna1b (ssRNA)
RNA: GGGAGUUCUACAGUCCGACGAUCGCUUCGAUAUCCGCAUGCUAACCUCAUGGCUGCUUUGCAAAGGGAAAACCCAUGCUCAGGAAGGUGUUCAGUGUGCACAGAUAGCUGGGAGGCCACGAGAGAAAGGUUGCACACAGACAGGCAGGCACUCCUUGGUGUGGUCUCUCUGUUUUGAAACUUCUGAUGACUUCUUGGUGGCUUGUUGUCUUCUACCCCAUGUUUCUCACAGGAUCUGUGUGUGUGUGUGUGUGUGUGUGUGUGUGUGUGUGUGUGUGUGUUAGCAUGUGUGUAUUAGCGUGUGCUCUUGCGGUCGCACUAGUGUGGAAUUCUCGGGUGUCAAGG
B9: ENSMUSG00000004113.286|Cacna1b (ssRNA)
RNA: GGGAGUUCUACAGUCCGACGAUCGCUUCGAUAUCCGCAUGCUACUUUGCAAAGGGAAAACCCAUGCUCAGGAAGGUGUUCAGUGUGCACAGAUAGCUGGGAGGCCACGAGAGAAAGGUUGCACACAGACAGGCAGGCACUCCUUGGUGUGGUCUCUCUGUUUUGAAACUUCUGAUGACUUCUUGGUGGCUUGUUGUCUUCUACCCCAUGUUUCUCACAGGAUCUGUGUGUGUGUGUGUGUGUGUGUGUGUGUGUGUGUGUGUGUGUGUUAGCAUGUGUGUAUUAGCGUGUGUGAGUGUGUGAGCUCUUGCGGUCGCACUAGUGUGGAAUUCUCGGGUGUCAAGG
B10: ENSMUSG00000004113.289|Cacna1b (ssRNA)
RNA: GGGAGUUCUACAGUCCGACGAUCGCUUCGAUAUCCGCAUGCUACAUGCUCAGGAAGGUGUUCAGUGUGCACAGAUAGCUGGGAGGCCACGAGAGAAAGGUUGCACACAGACAGGCAGGCACUCCUUGGUGUGGUCUCUCUGUUUUGAAACUUCUGAUGACUUCUUGGUGGCUUGUUGUCUUCUACCCCAUGUUUCUCACAGGAUCUGUGUGUGUGUGUGUGUGUGUGUGUGUGUGUGUGUGUGUGUGUGUUAGCAUGUGUGUAUUAGCGUGUGUGAGUGUGUGAGCAUGCACGAGUCAUAGGACUCUUGCGGUCGCACUAGUGUGGAAUUCUCGGGUGUCAAGG
B11: ENSMUSG00000004113.285|Cacna1b (ssRNA)
RNA: GGGAGUUCUACAGUCCGACGAUCGCUUCGAUAUCCGCAUGCUAUGGCUGCUUUGCAAAGGGAAAACCCAUGCUCAGGAAGGUGUUCAGUGUGCACAGAUAGCUGGGAGGCCACGAGAGAAAGGUUGCACACAGACAGGCAGGCACUCCUUGGUGUGGUCUCUCUGUUUUGAAACUUCUGAUGACUUCUUGGUGGCUUGUUGUCUUCUACCCCAUGUUUCUCACAGGAUCUGUGUGUGUGUGUGUGUGUGUGUGUGUGUGUGUGUGUGUGUGUGUUAGCAUGUGUGUAUUAGCGUGUGUGAGUGCUCUUGCGGUCGCACUAGUGUGGAAUUCUCGGGUGUCAAGG
B12: ENSMUSG00000004113.287|Cacna1b (ssRNA)
RNA: GGGAGUUCUACAGUCCGACGAUCGCUUCGAUAUCCGCAUGCUAAAAGGGAAAACCCAUGCUCAGGAAGGUGUUCAGUGUGCACAGAUAGCUGGGAGGCCACGAGAGAAAGGUUGCACACAGACAGGCAGGCACUCCUUGGUGUGGUCUCUCUGUUUUGAAACUUCUGAUGACUUCUUGGUGGCUUGUUGUCUUCUACCCCAUGUUUCUCACAGGAUCUGUGUGUGUGUGUGUGUGUGUGUGUGUGUGUGUGUGUGUGUGUGUUAGCAUGUGUGUAUUAGCGUGUGUGAGUGUGUGAGCAUGCACUCUUGCGGUCGCACUAGUGUGGAAUUCUCGGGUGUCAAGG
B13: ENSMUSG00000004113.288|Cacna1b (ssRNA)
RNA: GGGAGUUCUACAGUCCGACGAUCGCUUCGAUAUCCGCAUGCUAAAAACCCAUGCUCAGGAAGGUGUUCAGUGUGCACAGAUAGCUGGGAGGCCACGAGAGAAAGGUUGCACACAGACAGGCAGGCACUCCUUGGUGUGGUCUCUCUGUUUUGAAACUUCUGAUGACUUCUUGGUGGCUUGUUGUCUUCUACCCCAUGUUUCUCACAGGAUCUGUGUGUGUGUGUGUGUGUGUGUGUGUGUGUGUGUGUGUGUGUGUUAGCAUGUGUGUAUUAGCGUGUGUGAGUGUGUGAGCAUGCACGAGUCCUCUUGCGGUCGCACUAGUGUGGAAUUCUCGGGUGUCAAGG

Target: TDP-43 (Homo sapiens, UniProt Q13148 1-414)
Sequence (Q13148 whole entry): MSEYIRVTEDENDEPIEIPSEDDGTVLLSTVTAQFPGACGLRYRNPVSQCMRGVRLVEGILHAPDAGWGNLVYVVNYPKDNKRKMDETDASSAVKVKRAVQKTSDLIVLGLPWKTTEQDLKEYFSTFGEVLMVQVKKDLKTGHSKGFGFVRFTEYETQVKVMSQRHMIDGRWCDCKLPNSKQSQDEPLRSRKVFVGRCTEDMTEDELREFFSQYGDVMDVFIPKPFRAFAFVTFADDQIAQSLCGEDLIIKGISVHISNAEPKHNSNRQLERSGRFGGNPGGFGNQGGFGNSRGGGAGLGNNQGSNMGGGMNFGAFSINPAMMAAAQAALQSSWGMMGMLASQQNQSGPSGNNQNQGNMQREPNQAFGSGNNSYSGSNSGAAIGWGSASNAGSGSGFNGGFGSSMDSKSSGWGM
Test: RNA Bind-n-Seq with designed 260-mer pool; 25 mM Tris-HCl, 150 mM KCl, 3 mM MgCl2, BSA (printed 500 mg/mL), 20 units/mL SUPERase IN; pH not stated; 500 nM RNA pool, 1 h, 4 C; TDP-43 5, 50, 500 nM; high values mean tight binding
Details: protein: recombinant; tags: SBP (GST cleaved off with PreScission; pGEX-GST-SBP)
How it was run: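 The incubation lasted 1 h at 4 °C and used 500 nM of an in vitro-transcribed 260-nt 3′ UTR oligo pool with recombinant SBP-tagged TDP-43 at 5, 50 or 500 nM immobilized on streptavidin beads. It took place in 25 mM Tris-HCl, 150 mM KCl, 3 mM MgCl2, BSA and SUPERase IN. Bound RNA was washed, eluted with biotin, converted to cDNA, PCR-amplified and sequenced to give R, each oligo's normalized abundance in the bound sample divided by that in input. Two independent protein batches provided the duplicates.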

Which binding signal does the source give for B1 here?
Its binding signal is 0.299 R (bound/input frequency ratio).

For B2, which binding signal is on record?
Its binding signal is 0.443 R (bound/input frequency ratio).

For B3, which binding signal is on record?
Its binding signal is 1.12 R (bound/input frequency ratio).

For B4, which binding signal is on record?
The binding signal was 0.479 R (bound/input frequency ratio).

For B5, which binding signal is on record?
The binding signal was 0.827 R (bound/input frequency ratio).

How did the binding signal turn out when B6 was run?
The binding signal was 1.41 R (bound/input frequency ratio).

With B7 as the binder, how does the binding signal read?
Its binding signal is 0.238 R (bound/input frequency ratio).

With B8 as the binder, how does the binding signal read?
Its binding signal is 6.3 R (bound/input frequency ratio).

For B9, which binding signal is on record?
The binding signal was 6.11 R (bound/input frequency ratio).

With B10 as the binder, how does the binding signal read?
The binding signal was 5.06 R (bound/input frequency ratio).

For B11, which binding signal is on record?
Its binding signal is 7.91 R (bound/input frequency ratio).

With B12 as the binder, how does the binding signal read?
The binding signal was 5.32 R (bound/input frequency ratio).

How did the binding signal turn out when B13 was run?
The binding signal was 7.06 R (bound/input frequency ratio).
